Drawing on ChEMBL document CHEMBL1157539, “Thousands of chemical starting points for antimalarial lead identification” (Nature, 2010), this text covers Inhibition for 40 compounds.

Broadly, the Inhibition is the drop in the measured response relative to a control, in per cent.

One experiment relates to Plasmodium falciparum. Kind of experiment: GSK_TCMDC: Inhibition of Plasmodium falciparum Dd2 in whole red blood cells, using parasite LDH activity as an index of growth. Test compounds present at 2uM. The experiment is classed as functional.
With `O=C(NCCc1ccc(Cl)c(Cl)c1)[C@@H]1CCCN1C(=O)c1ccc(O)c(-c2ccc(Cl)c(Cl)c2)c1`, the Inhibition was determined as 99%. Compound `COc1cc2c(cc1OC)C(C(=O)Nc1cc(OC)c(OC)c(OC)c1)C(c1ccc(SC)cc1)N(C)C2=O` (stereo not drawn) gave an Inhibition of 64%. The compound `COc1ccc(S(=O)(=O)N(c2cc(Br)cc3c2OCC3)S(=O)(=O)c2ccc(OC)c(N3CCN(C)CC3)c2)cc1N1CCN(C)CC1` registered an Inhibition of 98%.

A further experiment concerns HepG2. Kind of experiment: GSK_TCMDC: Percent inhibition of human HepG2 cell line. Test compounds present at 10uM. Type of experiment: functional.
Turning to `CCN(CC)Cc1cccc(-c2cc3c(-c4ccc(C(=O)O)c(C(C)C)c4)ccnc3[nH]2)c1OC.O=C(O)C(F)(F)F`, the Inhibition turned out to be 57%. As to `CC(C)OC(=O)c1ccccc1S(N)(=O)=O`, the Inhibition was found to be 0%. Compound `CN(C)Cc1c(O)ccc2[nH]c(-c3ccc(OC(F)(F)F)cc3)nc12` gave an Inhibition of 24%. In turn, `COc1cccc([C@@H](CC(=O)Nc2cc(C(F)(F)F)ccc2OC)Nc2ccc(C#N)c3ccccc23)c1` returned an Inhibition of 19%. Still for that read-out and setting: as for `CN(C)Cc1ccc(-c2cccc(NC(=O)c3cccc(Cl)c3)c2)cc1.O=C(O)C(F)(F)F`, the figure is 18%. Regarding `O=C(Nc1cccc(CN2CCCN(CC3CCCCC3)CC2)c1)c1ccc(Cl)c(Cl)c1.O=C(O)C(F)(F)F`, the Inhibition was determined as 39%. As to `Nc1nccc2ccc(Oc3ccncc3)cc12`, the Inhibition was determined as 0%. With `O=c1cc(NCCCNCc2cc(C(F)(F)F)ccc2F)[nH]c2ccccc12`, the Inhibition was determined as 0%. In the case of `CCN1CCN(c2cc(C)c3cc(NC(=O)c4ccc([N+](=O)[O-])c(C)c4)ccc3n2)CC1`, the Inhibition amounted to 8%. The compound `COc1cccc(C(=O)NCCOc2ccccc2)c1Oc1ccccc1` registered an Inhibition of 14%. `COc1ccc2nccc([C@@H](O)CN3CCC(NCc4nc5ccccc5[nH]4)CC3)c2c1.O=C(O)C(=O)O` had an Inhibition of 41%. For the compound `COc1ccc(-c2nc(NC(=O)CS(=O)(=O)c3ccc(C)cc3)sc2C)cc1`, the Inhibition came to 56%. Regarding `O=C(O)C(F)(F)F.O=c1cc(N2CCCNCC2)c(Cl)nn1Cc1ccc(NS(=O)(=O)c2ccc(Oc3ccccc3)cc2)cc1`, the Inhibition is 0%.

Consider `Cc1ccc(O)cc1Nc1ccnc2ccc(-c3cccc(CN(C)C)c3)cc12`, for which the Inhibition was 0%.

Take `NC1CCN(Cc2cccc(-c3ccc(-c4nc5ccccc5[nH]4)cc3)c2)C1.O=C(O)C(F)(F)F` (stereo not drawn): the Inhibition is listed as 24%. `Cc1ccc(C)c(NC(=O)Nc2ccc(Nc3nc(C)cc(N4CCOCC4)n3)cc2)c1` came in with an Inhibition of 88%. As for `C=CCN1C(=O)C(=Cc2cc(Br)ccc2O)SC1=Nc1ccccc1`, the Inhibition is listed as 0%. As to `Cc1cc(CN2CCC(N3CC(c4ccccc4)(c4ccccc4)OCC3=O)C2)ccc1O.O=C(O)C(F)(F)F` (stereo not drawn), the Inhibition came to 3%. `CN1CCC(Oc2ccc(CN3CC[C@H](NC(=O)c4cc(F)cc(F)c4)C3)c3ccccc23)C1.O=C(O)C(F)(F)F` (stereo partly drawn) came in with an Inhibition of 26%.

For `COc1cccc(-c2csc(C(=O)NCC3CCN(Cc4ccc(C(C)(C)C)cc4)C3)c2)c1.O=C(O)C(F)(F)F` (stereo not drawn), the Inhibition came to 30%. On the same count and under the same terms, then `Cc1ccc(NC(=O)c2cc(Br)cc(N3CCC(N(C)C)CC3)c2)cc1F.O=C(O)C(F)(F)F`, with 23%.

In the case of `Cc1ccc2c(c1)C1(CC(=O)N(CCc3scnc3C)C1=O)C(=O)N2Cc1ccccc1` (stereo not drawn), the Inhibition was 0%. On to `CC(C)CC1c2[nH]c3ccccc3c2CCN1C(=O)CCc1ccccc1` (stereo not drawn), for which the Inhibition is given as 0%.

For `O=C(Nc1ccc(C(=O)OCC2CCCCC2)cc1)N[C@@H](Cc1ccc(O)cc1)C(=O)NC1CCN(Cc2ccc(O)cc2)C1.O=C(O)C(F)(F)F` (stereo partly drawn), the Inhibition worked out at 6%.

Compound `Cc1ccc(NC(=O)c2ccc(Cl)cc2)cc1-c1ccc(C(=O)Nc2ccncc2)cc1` displayed an Inhibition of 36%. The compound `Cc1cc(OCCCN2CCC(NS(=O)(=O)c3cccc(Br)c3)C2)c2ccccc2n1` (stereo not drawn) yielded an Inhibition of 13%. In turn, `Cl.O=c1n(CC2CCCCC2)c2cc(Cl)cc(OCCNc3ccncc3)c2n1CC1CCCCC1` registered an Inhibition of 2%.

With `CC(Cc1ccc(C(=O)OC(c2ccccc2)c2ccccc2)cc1)NCC(O)c1ccccc1.Cl` (stereo not drawn), the Inhibition came to 83%. `Cl.Cn1ncc2c3c(CCN4CCC(NCc5cc6c(cn5)OCC6)CC4)c(Cl)cnc3ccc21` displayed an Inhibition of 4%. With `COc1ccc(Cc2nc(/N=C(\N)Nc3ccccc3)ccc2OC)cc1`, the Inhibition is 40%. `O=C(Nc1ccc(-c2nc3ccc(NC(=O)c4ccc(Br)cc4)cc3[nH]2)cc1)c1ccc(Br)cc1` came in with an Inhibition of 40%. `CCCCCCCOc1ccc(NC(=O)Nc2ccc(Cn3ncc(N4CCCNCC4)c(Cl)c3=O)cc2)cc1.O=C(O)C(F)(F)F` came in with an Inhibition of 60%. Compound `COc1cc(Nc2nccc(N3CCC(NS(=O)(=O)c4ccc(NC(C)=O)cc4)CC3)n2)cc(OC)c1OC` displayed an Inhibition of 0%. `O=C(c1ccccc1[N+](=O)[O-])N(Cc1ccccc1)c1ccccn1` registered an Inhibition of 0%.

Turning to `O=C(Nc1ccccc1-c1ccccc1)C1CCCN1C(=O)Nc1ccc(Cl)cc1` (stereo not drawn), the Inhibition was determined as 0%. For the compound `CC1(C)CN(CCC2CCC(NC(=O)/C=C/c3ccc(F)cc3F)CC2)Cc2ccc(C#N)cc21.Cl` (stereo not drawn), the Inhibition turned out to be 39%. `Cc1ccc(-n2nc3ccc(NC(=O)c4ccc([N+](=O)[O-])o4)cc3n2)cc1C` gave an Inhibition of 20%. `O=C(NCCc1ccc(Cl)c(Cl)c1)[C@@H]1CCCN1C(=O)c1ccc(O)c(-c2ccc(Cl)c(Cl)c2)c1` registered an Inhibition of 0%.

As for `COc1cc2c(cc1OC)C(C(=O)Nc1cc(OC)c(OC)c(OC)c1)C(c1ccc(SC)cc1)N(C)C2=O` (stereo not drawn), the Inhibition is 14%. `COc1ccc(S(=O)(=O)N(c2cc(Br)cc3c2OCC3)S(=O)(=O)c2ccc(OC)c(N3CCN(C)CC3)c2)cc1N1CCN(C)CC1` had an Inhibition of 67%.
